Data on 41 compounds can be found in PubChem BioAssay AID493036 (Sanford-Burnham Center for Chemical Genomics, 2011).

Molecules are shown by their SMILES. About 560 (0.17%) of roughly 330,000 compounds were called active.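 The calls were made as follows: active = activation at or above 40% of the spot to cytoplasm intensity ratio, with at least 20 cells analyzed; inconclusive = wells under 20 cells, flagged as cytotoxic or low count; inactive = the rest.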 What follows is part of a selection rich in actives, with near analogues and random picks from the rest.

Assay [1] can be described thus: agonists of human NTR1, primary screen, imaging, U2OS cells, beta-arrestin-GFP, high content (AID 493036).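 As to activation: 0% = DMSO without peptide and 100% = 100 nM NTR1 peptide.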 Conditions: NTR1-U2OS beta-arrestin-GFP spot imaging, agonist mode; measured here: cell count, cytotoxicity flag; at 20 µM.
Assay [2] addresses Neurotensin receptor type 1 (Homo sapiens) (UniProt P30989). The description is as above. Conditions: NTR1-U2OS beta-arrestin-GFP spot imaging, agonist mode; at 20 µM; stronger effect = higher value.

Neurotensin receptor type 1 (Homo sapiens), sequence (P30989 whole entry, looked up): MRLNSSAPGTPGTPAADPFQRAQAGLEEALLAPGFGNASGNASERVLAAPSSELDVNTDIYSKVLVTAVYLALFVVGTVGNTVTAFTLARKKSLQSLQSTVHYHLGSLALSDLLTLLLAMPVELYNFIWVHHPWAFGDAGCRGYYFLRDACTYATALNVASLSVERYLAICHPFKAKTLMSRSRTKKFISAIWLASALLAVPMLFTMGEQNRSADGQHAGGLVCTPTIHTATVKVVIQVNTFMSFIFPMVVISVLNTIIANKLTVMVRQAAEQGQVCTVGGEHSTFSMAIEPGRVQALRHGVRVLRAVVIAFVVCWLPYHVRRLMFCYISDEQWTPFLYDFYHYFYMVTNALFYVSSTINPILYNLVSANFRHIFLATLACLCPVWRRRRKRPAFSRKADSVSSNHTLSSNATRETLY

With `Cc1ccc(C(C)NC(=O)Cn2nc(C)c([N+](=O)[O-])c2C)cc1` (configuration not stated), the cell count in assay [1] was determined as 54 cells. For the same compound, the activation in assay [2] was 3.1% (inactive).
In turn, `O=S(=O)(c1ccccc1)N1CN(Cc2ccc(F)cc2)c2nc3ccccc3nc21` gave a cell count in assay [1] of 40 cells. Besides, the activation in assay [2] was 0.8% (inactive).
The matching figures for `O=C(/C=C/c1ccc(Cl)cc1Cl)c1cccnc1`: 71 cells and 29.2% (inactive).
In the case of `O=[N+]([O-])/C=C/c1ccc2c(ccn2Cc2ccccc2)c1`, the cell count in assay [1] amounted to 87 cells. The activation in assay [2] was 87.3% (active).
The compound `CCOc1ccc(CN2CCN(Cc3c[nH]c4ccccc34)CC2)cc1` showed a cell count in assay [1] of 62 cells. For the same compound, the activation in assay [2] is 0.2% (inactive).
In turn, `COc1ccc(C)cc1-n1nnnc1SCC(=O)c1cc(C)n(Cc2ccco2)c1C` showed a cell count in assay [1] of 88 cells. Further, the activation in assay [2] is 2.5% (inactive).
In assay [1], `CC(C)(CNC(=O)Cc1ccc(Cl)cc1Cl)N1CCOCC1` displayed a cell count of 59 cells. In addition, in assay [2], the activation is -2.3% (inactive).
`CCn1c(Cc2cccs2)nnc1SCC(=O)c1ccc(C)cc1` yielded a cell count in assay [1] of 56 cells. In addition, the activation in assay [2] is 0.5% (inactive).
For `O=C(CCc1ccccc1Cl)Nc1ccc(S(=O)(=O)Nc2nccs2)cc1`, the cell count in assay [1] was 42 cells. The activation in assay [2] is 1.9% (inactive).
In the case of `Cc1cc(C)c(NC(=O)C[N+](C)(C)CC(O)COc2cccc3ccccc23)c(C)c1` (configuration not stated), the cell count in assay [1] is 43 cells. In addition, in assay [2], the activation was -1.1% (inactive).
The matching figures for `O=C(OCC(O)C(O)COC(=O)c1ccccc1)c1ccccc1` (configuration not stated): 68 cells and 0% (inactive).
In the same order, the values of `CCOCCCNC(=S)Nc1ccc2nc(N3CCN(CC)CC3)cc(C)c2c1` are 73 cells and -2% (inactive).
On to `CCOc1ccc(NC(=O)N2CC=C(n3c(=O)[nH]c4ccccc43)CC2)cc1`, for which the cell count in assay [1] was found to be 42 cells. Besides, in assay [2], the activation was 0.4% (inactive).
For the compound `CCCCCCCCCCOC(=O)Cn1c(COc2ccc(C)cc2)[n+](C)c2ccccc21`, the cell count in assay [1] amounted to 48 cells. Further, in assay [2], the activation was 28.5% (inactive).
In the same order, the values of `Fc1ccccc1CNC(=S)Nc1ccc(Cl)cc1` are 48 cells and 2.3% (inactive).
`CC(Sc1nn(-c2ccc(Cl)cc2)c(=S)s1)C(=O)NCC1CCCO1` (configuration not stated) displayed a cell count in assay [1] of 67 cells. Further, the activation in assay [2] was -1% (inactive).
In the same order, the values of `CC(C)(C)c1nnc(N/N=C/c2ccc(O)cc2)n(N)c1=O` are 60 cells and 1.1% (inactive).
The matching figures for `O=C(COC(=O)C1CC2C=CC1C2)Nc1ccccc1` (configuration not stated): 55 cells and -0.8% (inactive).
Compound `Cc1nn(CC(=O)Nc2ccc(C#N)cc2)c(C)c1[N+](=O)[O-]` yielded a cell count in assay [1] of 65 cells. Also, in assay [2], the activation is 0.3% (inactive).
In the same order, the values of `COc1ccccc1C(=O)Nn1cnnc1` are 66 cells and -0.3% (inactive).
With `CCOc1ccc(C(C)C)cc1S(=O)(=O)n1nc(C)cc1C`, the cell count in assay [1] amounted to 43 cells. In assay [2], the activation is 0.1% (inactive).
Consider `CCOc1ccc2sc(NS(=O)(=O)c3ccc(N)cc3)nc2c1`, for which the cell count in assay [1] amounted to 62 cells. For the same compound, the activation in assay [2] is 2.8% (inactive).
In assay [1], `Cc1ccc(S(=O)(=O)NNC(=O)/C=C/c2cccc(F)c2)cc1` had a cell count of 75 cells. The activation in assay [2] was 0% (inactive).
`Cc1cc(/C=C2/SC(=O)N(CC(=O)OC(C)C)C2=O)c(C)n1C`: in assay [1], the cell count worked out at 60 cells. Besides, the activation in assay [2] was 0.9% (inactive).
In the case of `CC1=C(C(=O)OCc2ccccc2)C(c2ccco2)n2ncnc2N1` (configuration not stated), the cell count in assay [1] came to 52 cells. Moreover, the activation in assay [2] is -3.8% (inactive).
As to `Oc1ccccc1C1=NN(c2ccccc2)C(c2ccccc2)C1` (configuration not stated), the cell count in assay [1] came to 102 cells. In assay [2], the activation was 48.9% (active).
In the same order, the values of `O=C(OCC(=O)N1CCCC1=O)c1cc(S(=O)(=O)N2CCOCC2)ccc1Cl` are 45 cells and -0.7% (inactive).
With `CCC/C(C)=N\Nc1nc2c(c(=O)n(C)c(=O)n2C)n1C`, the cell count in assay [1] amounted to 58 cells. In addition, the activation in assay [2] was 0.3% (inactive).
In the same order, the values of `CCC(C)Sc1nc2c(c(=O)[nH]c(=O)n2C)n1CC(O)COc1cccc2ccccc12` (configuration not stated) are 51 cells and 4.1% (inactive).
Compound `CCN(CCNC(=O)C1=C(C)C(=O)OC12CCC(C)CC2)c1ccccc1` (configuration not stated) gave a cell count in assay [1] of 64 cells. Also, in assay [2], the activation is 3.9% (inactive).
The matching figures for `CCCCCCCCCCOC(=O)Cn1c(COc2cccc(OC)c2)[n+](C)c2ccccc21`: 71 cells and 69.3% (active).
Turning to `CCN(CC)S(=O)(=O)c1ccc(Cl)c(C(=O)NC(C)C(c2cccs2)N2CCCC2)c1` (configuration not stated), the cell count in assay [1] came out at 57 cells. The activation in assay [2] was 0.4% (inactive).
For `Cc1ccc(NC(=O)[C@H](Cc2ccccc2)NC(=O)C2CCNCC2)cc1`, the cell count in assay [1] was 66 cells. Further, in assay [2], the activation was -0.1% (inactive).
In turn, `C#CCCOC(=O)N1C2=NC(C(=O)OC)=C(C(=O)OC)[C@@H]3N(C)c4ccc(OC)cc4[C@]23C[C@H]1C(=O)OC` came in with a cell count in assay [1] of 67 cells. Further, the activation in assay [2] is 1.9% (inactive).
Compound `CCCCC[C@@H]1C=C(C(=O)O)[C@H](c2ccc(C#N)cc2)N1S(=O)(=O)c1ccc(C)cc1` returned a cell count in assay [1] of 52 cells. In assay [2], the activation was 7.1% (inactive).
In the same order, the values of `COc1ccc(C(C(=O)NC2CCCCC2)N(C(=O)CCl)c2ccccc2Cl)cc1` (configuration not stated) are 35 cells and 7.8% (inactive).
Consider `CN(C)S(=O)(=O)N1CCN(c2ccc([N+](=O)[O-])cc2)CC1`, for which, in assay [1], the cell count turned out to be 47 cells. For the same compound, the activation in assay [2] is 0% (inactive).
As to `CCCCCCCCCCCCN1C(=O)CSC1c1cccnc1` (configuration not stated), the cell count in assay [1] was determined as 45 cells. The activation in assay [2] was 11.6% (inactive).
The matching figures for `CC(C)c1ccccc1OCC(O)CN(CC(O)COc1cccc2ccccc12)C(C)C` (configuration not stated): 48 cells and 46.1% (active).
In the same order, the values of `COCc1cc(=O)[nH]c(-c2ccc(C(F)(F)F)cc2)n1` are 62 cells and -0.3% (inactive).
In the same order, the values of `Cc1ccc2c(c1)C(O)(CC(=O)c1cccc(-n3cccc3)c1)C(=O)N2` (configuration not stated) are 57 cells and 1.6% (inactive).
